Measured values published in PubChem BioAssay (NCATS).
Records with an inconclusive call do not appear. Activity calls are given as the source filed them. Unless noted, calls follow the shape of the dose curve; as a rule, active = well fitted curve in the direction sought with a large enough effect; inconclusive = small, poorly fitted or top-dose-only effect, or another doubt; inactive = no such curve, though single readings can be large; an effect the other way counts as inactive or inconclusive.

How the values were obtained:
[1] = High Content Imaging Cell-Based qHTS for Inhibitors of the mTORC1 Signaling Pathway in MEF Cells (AID 2667); details: series mostly up to 38.3 µM;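 also: Tsc2-/- p53-/- MEFs stably re-expressing wild-type Tsc2 exposed 24 h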
How it was run: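 WT MEFs (Tsc2-/-, p53-/- re-expressing Tsc2), in DMEM + 10% FBS, were treated with compound for 24 h at 37 C. Cells were then fixed and stained for phospho-rpS6 Ser235/236 with propidium iodide as cell count. Values are % positive cells, with thresholds set against rapamycin-treated cells.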

[2] = Cytometry Cell-Based qHTS for Inhibitors of the mTORC1 Signaling Pathway in MEF cells (AID 2668); details: mTORC1 pathway readout; series mostly up to 38.3 µM;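 also: Tsc2-/- p53-/- mouse embryonic fibroblasts stably re-expressing wild-type Tsc2; percent cells positive for phospho-rpS6 Ser235/236 relative to propidium iodide stain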
How it was run: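 Tsc2-/-, p53-/- MEFs re-expressing WT Tsc2; cpd 24 hrs, 37 degree Celsius; PFA fix, Alexa-488 p-rpS6 (Ser235/236) Ab 2 hrs RT, PI counterstain; Acumen 488nm scan; p-S6/PI ratio → % positive cells; PI count = viability.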

[3] = Validation screen for small molecules that induce DNA re-replication in MCF 10A normal breast cells (AID 463097); details: MCF 10A cells, DNA re-replication phenotype imaging; series mostly up to 46.1 µM; also: nearly all actives have a fitted effect of over 60% in size
How it was run: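 Image-based qHTS: normal breast cells are incubated with compound for 48 hr, stained with Hoechst, and scanned for total nuclear fluorescence. Compounds raising the fraction of nuclei with elevated DNA content count as re-replication inducers.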

[4] = molecular target: Ubiquitin carboxyl-terminal hydrolase 2 (Homo sapiens) (UniProt O75604); test: qHTS Validation Assay for Inhibitors of Ubiquitin-specific Protease USP2a Using CHOP2 as the Reporter (AID 463106); details: USP2a cleavage of CHOP2 reporter, enzymatic; series mostly up to 38.3 µM
Chain of Ubiquitin carboxyl-terminal hydrolase 2 (Homo sapiens) (O75604 whole entry, looked up): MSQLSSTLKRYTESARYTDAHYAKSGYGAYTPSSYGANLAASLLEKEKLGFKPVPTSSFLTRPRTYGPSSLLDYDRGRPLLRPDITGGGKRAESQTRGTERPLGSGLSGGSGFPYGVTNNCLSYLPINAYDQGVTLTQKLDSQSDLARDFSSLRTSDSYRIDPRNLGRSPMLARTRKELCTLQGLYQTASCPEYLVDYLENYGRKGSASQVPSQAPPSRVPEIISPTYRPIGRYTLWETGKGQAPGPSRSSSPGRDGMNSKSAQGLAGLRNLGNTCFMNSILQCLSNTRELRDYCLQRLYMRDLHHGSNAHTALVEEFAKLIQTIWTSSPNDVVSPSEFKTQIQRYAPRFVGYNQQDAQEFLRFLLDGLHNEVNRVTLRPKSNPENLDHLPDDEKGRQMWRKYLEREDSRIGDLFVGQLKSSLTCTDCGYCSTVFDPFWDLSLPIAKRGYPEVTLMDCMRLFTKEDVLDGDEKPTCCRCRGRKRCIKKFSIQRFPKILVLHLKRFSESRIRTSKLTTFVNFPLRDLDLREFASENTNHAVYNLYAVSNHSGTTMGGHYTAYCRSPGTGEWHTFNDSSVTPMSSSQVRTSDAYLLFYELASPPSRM
How it was run: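 USP2 core (10 nM final) was preincubated with compound 30 min at RT in pH 8.0 Tris/CaCl2/beta-ME/CHAPS buffer. Ub-CHOP2 and reporter substrate (25 nM final each) were then added, with fluorescence (Ex 485/Em 531) read after 60 min. Data were normalized to NEM full inhibition and fitted to concentration-response curves.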

[5] = molecular target: DNA polymerase III PolC-type (Bacillus subtilis (strain 168)) (UniProt P13267); test: qHTS Validation Assay for the Inhibitors of DNA Replication in Gram-Positive Bacteria (AID 485295); details: Gram-positive bacterial DNA replication assay; series mostly up to 57.1 µM;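 also: reconstituted holoenzyme with PolC plus beta clamp SSB and primase; PicoGreen fluorescence of double-stranded DNA made on primed circular M13 template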
How it was run: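 First, compound is mixed with the reconstituted replication complex and held at room temperature. Next, circular single-stranded M13Gori with nucleotides starts synthesis. Finally, PicoGreen in EDTA halts the reaction and stains double-stranded product for fluorescence reading.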

[6] = molecular target: Tumor susceptibility gene 101 protein (Homo sapiens) (UniProt Q99816); test: qHTS Validation Assay for Iinhibitors of HIV-1 Budding by Blocking the Interaction of PTAP/TSG101 (AID 485342; calls by dose curve); details: TSG101-PTAP binding, fluorescence polarization, 4-point titration; series mostly up to 115 µM
Chain of Tumor susceptibility gene 101 protein (Homo sapiens) (Q99816 whole entry, looked up, the tested form may be a part): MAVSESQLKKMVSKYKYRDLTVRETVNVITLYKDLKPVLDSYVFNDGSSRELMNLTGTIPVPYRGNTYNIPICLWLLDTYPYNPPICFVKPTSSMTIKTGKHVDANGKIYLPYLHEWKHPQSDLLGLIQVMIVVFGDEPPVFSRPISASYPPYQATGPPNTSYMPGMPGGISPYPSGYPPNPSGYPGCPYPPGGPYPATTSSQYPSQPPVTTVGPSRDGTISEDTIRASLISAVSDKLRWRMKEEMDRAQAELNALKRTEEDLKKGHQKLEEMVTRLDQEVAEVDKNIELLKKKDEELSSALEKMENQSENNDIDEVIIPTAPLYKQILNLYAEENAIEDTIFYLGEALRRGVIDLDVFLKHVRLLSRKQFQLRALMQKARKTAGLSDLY
How it was run: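 Binding of a FITC-tagged PTAP-motif peptide (50 nM) to the Tsg101 binding domain (10 uM) is monitored by fluorescence polarization. Compounds are pin-delivered before peptide addition, and incubation runs 20 min at room temperature.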

[7] = qHTS Validation Assay to Find Inhibitors of Chronic Active B-Cell Receptor Signaling (AID 485345; active = well fitted curve in the direction sought with a large enough effect in the main read-out, with a control signal flat, not every such curve was filed as active); details: ABC-DLBCL cells, chronic BCR signaling reporter, CBG luciferase; series mostly up to 46.1 µM
How it was run: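 TMD8 ABC-DLBCL cells stably carrying doxycycline-inducible IkappaBalpha–green luciferase fusion plus unfused red luciferase; compounds 46 uM to 3 nM, 4 h at 37C with doxycycline. Corrected green/red luminescence ratio normalized to 10 uM MG-132 and basal cell wells; curves fitted.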

[8] = molecular target: Beta-2 adrenergic receptor (Homo sapiens) (UniProt P07550); test: qHTS validation assay of beta-arrestin-biased ligands of beta2-adrenergic receptor (AID 485366); details: cell-based beta-arrestin recruitment to ADRB2, qHTS; series mostly up to 46.1 µM
Chain of Beta-2 adrenergic receptor (Homo sapiens) (P07550 whole entry, looked up): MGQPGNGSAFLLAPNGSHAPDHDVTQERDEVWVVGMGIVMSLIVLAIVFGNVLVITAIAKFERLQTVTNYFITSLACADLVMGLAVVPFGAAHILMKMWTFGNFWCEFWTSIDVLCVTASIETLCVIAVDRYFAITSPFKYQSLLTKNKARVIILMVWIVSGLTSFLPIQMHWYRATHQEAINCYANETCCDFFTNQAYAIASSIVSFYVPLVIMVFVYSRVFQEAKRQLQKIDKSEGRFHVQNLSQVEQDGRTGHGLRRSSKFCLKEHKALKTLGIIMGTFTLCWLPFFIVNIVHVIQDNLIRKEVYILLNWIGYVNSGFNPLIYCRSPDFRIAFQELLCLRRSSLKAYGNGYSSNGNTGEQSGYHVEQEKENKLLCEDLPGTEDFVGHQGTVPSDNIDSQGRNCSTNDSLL
How it was run: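 Luminescence from a tTA-responsive luciferase, induced when recombinant beta-arrestin is recruited to recombinant beta2-AR, served as the agonism signal. Cells were exposed to compound for 18 hr at 37 degrees C; titrations spanned up to 46 microM.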

[9] = Quantitative high throughput screen for delayed death inhibitors of the malarial parasite plastid, 96 hour incubation (AID 488745); details: Plasmodium falciparum growth; series mostly up to 28.7 µM;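 also: luciferase-expressing P. falciparum in erythrocytes at 2% hematocrit and 0.1% parasitemia; nearly all actives have a fitted effect of over 70% in size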
How it was run: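 Growth of reporter-bearing P. falciparum in red cells is measured after 96 h with compound, covering two erythrocytic cycles. Luminescence from the integrated luciferase serves as the growth signal.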

[10] = Quantitative high throughput screen for delayed death inhibitors of the malarial parasite plastid, 48 hour incubation (AID 488752); details: Plasmodium falciparum growth; series mostly up to 28.7 µM; also: nearly all actives have a fitted effect of over 65% in size
How it was run: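 One parasite generation (48 h, 37 C, 5% CO2) of luciferase-reporter P. falciparum in erythrocytes is run with test compound; decreased luminescence indicates inhibited growth.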

[11] = molecular target: Thioredoxin reductase 1, cytoplasmic (Rattus norvegicus) (UniProt O89049); test: qHTS Assay for Substrates of Mammalian Selenoprotein Thioredoxin Reductase 1 (TrxR1) (AID 488772); details: purified TrxR1, NADPH consumption substrate assay; series mostly up to 57.1 µM;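 also: NADPH fluorescence in the first read after selenite addition and not the 8 min delta; a drop in NADPH fluorescence below the no-compound background marks a TrxR1 substrate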
How it was run: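 Quantitative HTS in Tris-HCl buffer at pH 7.5 with EDTA and Tween-20, using rat TrxR1, 400 uM NADPH and 400 uM selenite (final). A fall in initial NADPH fluorescence relative to background marked substrate behaviour.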

[12] = molecular target: Thioredoxin reductase 1, cytoplasmic (Rattus norvegicus) (UniProt O89049); test: qHTS Assay for Inhibitors of Mammalian Selenoprotein Thioredoxin Reductase 1 (TrxR1) (AID 488773); details: purified TrxR1 enzyme activity; Potency: inhibition; series mostly up to 57.1 µM; also: nearly all actives have a fitted effect of over 40% in size; also: potency is read from the fitted curve at half-maximal effect
How it was run: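 Steps: enzyme (90 nM) plus NADPH (400 uM final), 5 min at ~22 deg C; compound added, 15 min; selenite (400 uM final) added; fluorescence followed for 8 min. Concentration-response curves derived from the normalized delta values.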

[13] = molecular target: Flap endonuclease 1 (Homo sapiens) (UniProt P39748); test: qHTS Validation Assay for the Inhibitors of Human Flap endonuclease 1 (FEN1) (AID 488816); details: FEN1 nuclease activity, fluorogenic DNA substrate; series mostly up to 57.1 µM
Chain of Flap endonuclease 1 (Homo sapiens) (P39748 whole entry, looked up): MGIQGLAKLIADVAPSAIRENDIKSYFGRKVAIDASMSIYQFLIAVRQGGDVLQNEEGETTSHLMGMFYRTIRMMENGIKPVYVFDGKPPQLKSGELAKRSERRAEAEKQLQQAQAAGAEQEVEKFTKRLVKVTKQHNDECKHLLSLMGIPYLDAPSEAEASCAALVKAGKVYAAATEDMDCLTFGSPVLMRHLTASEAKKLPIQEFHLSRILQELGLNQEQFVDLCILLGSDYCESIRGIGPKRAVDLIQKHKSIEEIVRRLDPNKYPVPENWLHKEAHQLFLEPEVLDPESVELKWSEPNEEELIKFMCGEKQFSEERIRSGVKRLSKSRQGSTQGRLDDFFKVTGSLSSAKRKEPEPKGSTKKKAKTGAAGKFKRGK
How it was run: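 Human FEN1 (10 nM) preincubated 15 min at room temperature with compounds, then flap DNA substrate added at 50 nM final. Fluorescence read at 0 and 15 min; concentration-response fitted with four-parameter Hill equation.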

[14] = molecular target: M-phase phosphoprotein 8 (Homo sapiens) (UniProt Q99549); test: qHTS Validation Assay for Inhibitors for MPP8 Chromodomain Interactions with Methylated Histone Tails (AID 488949); details: AlphaScreen MPP8 binding to H3K9me3 peptide; series mostly up to 57.1 µM;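 also: 50 nM MPP8 with 50 nM peptide preformed then compounds added for 30 min; AlphaScreen signal from MPP8 chromodomain bound to biotinylated H3K9me3 peptide; top concentration of the series differs between compounds; nearly all actives have a fitted effect of over 55% in size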
Chain of M-phase phosphoprotein 8 (Homo sapiens) (Q99549 whole entry, looked up): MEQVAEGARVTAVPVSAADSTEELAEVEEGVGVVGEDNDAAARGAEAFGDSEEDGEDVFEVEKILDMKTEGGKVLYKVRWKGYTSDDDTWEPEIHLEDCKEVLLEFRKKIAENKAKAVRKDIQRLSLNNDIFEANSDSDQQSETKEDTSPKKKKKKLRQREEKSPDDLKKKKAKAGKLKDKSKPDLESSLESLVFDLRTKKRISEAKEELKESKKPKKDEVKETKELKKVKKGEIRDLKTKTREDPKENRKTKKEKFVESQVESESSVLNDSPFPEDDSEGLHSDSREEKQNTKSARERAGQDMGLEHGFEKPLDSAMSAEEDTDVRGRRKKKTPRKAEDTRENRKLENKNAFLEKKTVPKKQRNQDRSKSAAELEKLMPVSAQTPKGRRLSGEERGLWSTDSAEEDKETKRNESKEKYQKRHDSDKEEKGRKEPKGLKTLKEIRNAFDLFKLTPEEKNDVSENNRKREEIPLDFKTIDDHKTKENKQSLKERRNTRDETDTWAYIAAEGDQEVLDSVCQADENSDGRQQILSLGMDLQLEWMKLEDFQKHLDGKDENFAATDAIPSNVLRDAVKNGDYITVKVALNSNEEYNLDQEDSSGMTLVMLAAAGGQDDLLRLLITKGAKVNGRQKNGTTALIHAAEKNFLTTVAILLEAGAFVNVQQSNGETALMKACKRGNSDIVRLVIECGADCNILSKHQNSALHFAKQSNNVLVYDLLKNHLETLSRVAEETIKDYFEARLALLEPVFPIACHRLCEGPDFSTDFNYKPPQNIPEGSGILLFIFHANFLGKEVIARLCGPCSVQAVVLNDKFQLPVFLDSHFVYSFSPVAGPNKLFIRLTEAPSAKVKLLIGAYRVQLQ
How it was run: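 50 nM MPP8 + 50 nM b-H3K9me3 peptide, PBS pH 7.4/0.01% Tween-20, 30 min RT; + cpd 30 min RT; + AlphaScreen donor/Ni-chelate acceptor beads 10 ug/mL final, 30 min dark; luminescence read.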

[15] = molecular target: Chromobox protein homolog 1 (Homo sapiens) (UniProt P83916); test: qHTS Validation Assay for Inhibitors of HP1-beta Chromodomain Interactions with Methylated Histone Tails (AID 488953); details: HP1-beta chromodomain / methylated histone peptide binding assay; series mostly up to 114 µM;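 also: loss of AlphaScreen luminescence from HP1-beta binding biotinylated H3K9me3 peptide; nearly all actives have a fitted effect of over 50% in size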
How it was run: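 Measured as loss of AlphaScreen luminescence from streptavidin donor and nickel acceptor beads (10 ug/mL final) bridging HP1-beta and biotin-H3(1-18)K9me3, each 50 nM. Compounds met the preassembled complex for 30 min at RT.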

[16] = molecular target: Methanococcus maripaludis chaperonin (MmCpn) (UniProt Q6LX38); test: High-Throughput Screening for Modulators of Cytosolic Chaperonin Activity: MmCpn Primary Screen (AID 488978); details: Purified MmCpn ATPase activity, ADP HTRF detection, 10 min; series mostly up to 76.9 µM;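 also: 50 nM MmCpn enzyme hydrolysing 30 µM ATP at 37 °C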
Chain of Methanococcus maripaludis chaperonin (MmCpn) (Q6LX38 1-543): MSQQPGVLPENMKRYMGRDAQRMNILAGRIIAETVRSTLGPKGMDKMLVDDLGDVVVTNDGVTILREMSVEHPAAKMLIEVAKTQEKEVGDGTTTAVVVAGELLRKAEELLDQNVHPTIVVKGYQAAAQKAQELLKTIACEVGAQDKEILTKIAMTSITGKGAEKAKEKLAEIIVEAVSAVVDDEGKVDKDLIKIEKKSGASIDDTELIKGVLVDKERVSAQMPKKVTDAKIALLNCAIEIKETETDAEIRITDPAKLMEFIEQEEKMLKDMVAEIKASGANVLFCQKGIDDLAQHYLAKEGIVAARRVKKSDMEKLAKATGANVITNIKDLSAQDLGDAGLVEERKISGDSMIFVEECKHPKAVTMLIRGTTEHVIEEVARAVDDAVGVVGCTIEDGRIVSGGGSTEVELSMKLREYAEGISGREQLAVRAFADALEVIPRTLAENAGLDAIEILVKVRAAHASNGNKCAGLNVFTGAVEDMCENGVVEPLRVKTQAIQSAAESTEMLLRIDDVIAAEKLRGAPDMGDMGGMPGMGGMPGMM
How it was run: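 Steps: chaperonin 50 nM final; add compound, 5 min RT; start with ATP, 30 uM final; hold 10 min at 37C; add ADP Transcreener HTRF reagent, 5 min; read ex 320, em 590 and 665 nm.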

[17] = molecular target: Transient receptor potential cation channel subfamily V member 1 (Homo sapiens) (UniProt Q8NER1); test: HTS Assay for Compounds that Act as Enhancers of the Vanilloid Receptor 1 (AID 488979); details: TRPV1-expressing cells, enhancer of channel activity, stimulated with capsaicin at EC20; series mostly up to 41.7 µM
Chain of Transient receptor potential cation channel subfamily V member 1 (Homo sapiens) (Q8NER1 whole entry, looked up): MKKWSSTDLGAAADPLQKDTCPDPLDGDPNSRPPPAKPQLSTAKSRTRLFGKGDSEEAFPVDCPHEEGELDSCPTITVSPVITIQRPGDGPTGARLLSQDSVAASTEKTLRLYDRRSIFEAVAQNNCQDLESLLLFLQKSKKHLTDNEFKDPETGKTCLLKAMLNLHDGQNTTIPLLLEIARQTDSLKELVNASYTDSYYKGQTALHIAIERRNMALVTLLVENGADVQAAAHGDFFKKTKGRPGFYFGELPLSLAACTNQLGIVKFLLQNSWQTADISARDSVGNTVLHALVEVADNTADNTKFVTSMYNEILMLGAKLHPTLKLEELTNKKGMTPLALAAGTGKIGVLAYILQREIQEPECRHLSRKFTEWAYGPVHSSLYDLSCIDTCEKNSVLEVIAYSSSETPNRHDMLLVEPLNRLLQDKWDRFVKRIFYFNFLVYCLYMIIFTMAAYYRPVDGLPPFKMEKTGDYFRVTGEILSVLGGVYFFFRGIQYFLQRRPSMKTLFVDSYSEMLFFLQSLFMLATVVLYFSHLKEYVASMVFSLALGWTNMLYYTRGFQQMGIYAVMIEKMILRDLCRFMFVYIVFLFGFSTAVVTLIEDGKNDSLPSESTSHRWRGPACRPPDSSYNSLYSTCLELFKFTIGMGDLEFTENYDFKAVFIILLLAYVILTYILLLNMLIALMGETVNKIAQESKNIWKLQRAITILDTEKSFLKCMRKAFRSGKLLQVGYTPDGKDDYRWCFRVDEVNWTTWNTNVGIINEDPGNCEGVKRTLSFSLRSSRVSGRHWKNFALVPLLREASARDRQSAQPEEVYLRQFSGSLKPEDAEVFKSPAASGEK
How it was run: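 TRPV1 cells loaded with Fluo-8 calcium dye; compound added and Ca2+ signal (ex 480/em 520 nm) followed 3 min, then capsaicin at EC20 added and read 2 more min to detect enhancement.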

[18] = molecular target: Thyrotropin receptor (Homo sapiens) (UniProt P16473); test: qHTS Assay for Antagonists of the Thyroid Stimulating Hormone Receptor (AID 488980); details: TSHR-expressing cells, cAMP antagonist read-out; series mostly up to 57.5 µM
How it was run: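 Readout is cAMP by HTRF competition between cellular cAMP and cAMP-d2 for a cryptate-labelled antibody. Antagonism was assessed in TSHR-transfected HEK293 cells stimulated with 4 nM TSH (EC80, final) in the presence of RO 20-1724.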

[19] = molecular target: D(1A) dopamine receptor (Homo sapiens) (UniProt P21728); test: HTS Assay for Allosteric Agonists of the Human D1 Dopamine Receptor: Primary Screen for Agonists (AID 488981); details: Inducible HEK293 T-REx D1 cells, calcium-flux fluorescence, 180 s kinetic; series mostly up to 41.8 µM
Chain of D(1A) dopamine receptor (Homo sapiens) (P21728 whole entry, looked up): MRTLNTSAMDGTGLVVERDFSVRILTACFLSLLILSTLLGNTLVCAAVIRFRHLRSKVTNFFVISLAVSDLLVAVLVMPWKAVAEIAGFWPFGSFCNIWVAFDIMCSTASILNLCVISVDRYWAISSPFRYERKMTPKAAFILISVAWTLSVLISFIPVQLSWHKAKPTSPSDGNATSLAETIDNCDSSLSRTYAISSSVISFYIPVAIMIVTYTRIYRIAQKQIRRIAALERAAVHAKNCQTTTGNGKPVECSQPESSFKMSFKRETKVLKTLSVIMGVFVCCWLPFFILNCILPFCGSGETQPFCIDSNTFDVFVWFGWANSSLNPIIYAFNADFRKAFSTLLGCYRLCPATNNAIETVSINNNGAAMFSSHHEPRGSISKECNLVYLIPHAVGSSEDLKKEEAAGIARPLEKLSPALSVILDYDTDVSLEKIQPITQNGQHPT
How it was run: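 Tetracycline-induced HEK293 Trex D1 cells with forced coupling to calcium, loaded with no-wash calcium dye; kinetic fluorescence read 180 s after compound addition for agonism, then a further 180 s after an EC20 dopamine challenge for potentiation.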

[20] = molecular target: ATP-dependent 6-phosphofructokinase (Trypanosoma brucei brucei) (UniProt O15648); test: qHTS Validation Assay to Find Inhibitors of T. brucei phosphofructokinase (AID 485368); details: T. brucei PFK enzyme assay, qHTS 7-point titration; series mostly up to 57.5 µM
Chain of ATP-dependent 6-phosphofructokinase (Trypanosoma brucei brucei) (O15648 whole entry, looked up): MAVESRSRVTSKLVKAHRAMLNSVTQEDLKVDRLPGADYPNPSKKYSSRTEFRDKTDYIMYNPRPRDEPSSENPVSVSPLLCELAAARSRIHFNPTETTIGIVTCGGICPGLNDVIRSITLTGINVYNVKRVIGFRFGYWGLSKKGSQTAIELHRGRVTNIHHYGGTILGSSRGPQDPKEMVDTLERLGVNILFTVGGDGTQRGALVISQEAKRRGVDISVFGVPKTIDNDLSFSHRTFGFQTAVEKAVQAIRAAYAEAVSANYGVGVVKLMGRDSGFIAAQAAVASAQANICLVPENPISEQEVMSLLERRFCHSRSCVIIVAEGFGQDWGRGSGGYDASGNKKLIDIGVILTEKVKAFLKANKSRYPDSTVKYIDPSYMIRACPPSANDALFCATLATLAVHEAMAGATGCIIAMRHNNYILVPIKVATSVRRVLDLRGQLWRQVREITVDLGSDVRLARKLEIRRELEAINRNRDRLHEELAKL
How it was run: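 Activity was normalized between 1x (1.25 nM) PFK wells as no inhibition and enzyme-free wells as full inhibition, from luminescence after ADP-Glo detection of ADP made from 0.5 mM F6P and 0.1 mM ATP over 45 min.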

Measured: Potency

N[C@@H](COP(=O)(O)O)C(=O)O
not listed: [20]
inactive: all other assays above

CCN(CC)CCNC(=O)c1ccc(NC(C)=O)cc1
not listed: [16] | [18] | [20]
inactive: all other assays above

Cc1nc2c([nH]1)c(=O)n(C)c(=O)n2Cc1ccco1
not listed: [18]
inactive: all other assays above

NC(=O)N1c2ccccc2C=Cc2ccccc21
not listed: [18]
inactive: all other assays above

CCCOc1ccccc1-c1nc2n[nH]nc2c(=O)[nH]1
not listed: [9]
inactive: all other assays above

CCN1CCc2nc(N)oc2CC1
active: [12] 29.9 µM
inactive: all other assays above

Cc1ccc(S(=O)(=O)NC(=O)NN2CCCCCC2)cc1
not listed: [16] | [20]
inactive: all other assays above

NC(=O)c1ncn([C@@H]2O[C@H](CO)[C@@H](O)[C@H]2O)c1O
not listed: [20]
inactive: all other assays above

NCCCNCCSP(=O)(O)O
not listed: [13]
inactive: all other assays above

CN1CCN(C2=Nc3ccccc3Oc3ccc(Cl)cc32)CC1
not listed: [9] | [10]
inactive: all other assays above

CC(N=C(NC#N)Nc1ccncc1)C(C)(C)C (configuration not stated)
not listed: [13]
inactive: all other assays above

c1ccc2c(c1)CCCC2C1=NCCN1 (configuration not stated)
not listed: [14]
inactive: all other assays above

O=C(CCNNC(=O)c1ccncc1)NCc1ccccc1
inactive: all assays above

CC1=NS(=O)(=O)c2cc(Cl)ccc2N1
not listed: [16]
inactive: all other assays above

Nc1c2c(nc3ccccc13)CCCC2O (configuration not stated)
not listed: [16] | [20]
inactive: all other assays above
